The results in this text go back to PubChem BioAssay AID488969 (Vanderbilt High Throughput Screening Facility, 2010).

In all, about 110,000 compounds were measured (“z-score”: median about -0.1, highest 2% from about 2 on). The sample as a whole holds a higher share of the highest values than the screen did. Active and inactive are the calls of the source.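 How the source made its calls: active means z-score in the third read window above 3 or below -3; inactive means the rest.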

The assay deals with Metabotropic glutamate receptor 8 (Rattus norvegicus) (UniProt P70579). As to the kind of experiment: rat mGluR8 modulators via GIRK flux, primary screen, cell-based, thallium flux, HTS (AID 488969). The note with it: HEK293 rat mGluR8, GIRK (G protein-gated inwardly rectifying potassium channel) thallium flux, FluoZin2; at 10 µM; stronger effect = higher value; submaximal glutamate (EC20) added with thallium.
Chain of Metabotropic glutamate receptor 8 (Rattus norvegicus) (P70579 whole entry, looked up): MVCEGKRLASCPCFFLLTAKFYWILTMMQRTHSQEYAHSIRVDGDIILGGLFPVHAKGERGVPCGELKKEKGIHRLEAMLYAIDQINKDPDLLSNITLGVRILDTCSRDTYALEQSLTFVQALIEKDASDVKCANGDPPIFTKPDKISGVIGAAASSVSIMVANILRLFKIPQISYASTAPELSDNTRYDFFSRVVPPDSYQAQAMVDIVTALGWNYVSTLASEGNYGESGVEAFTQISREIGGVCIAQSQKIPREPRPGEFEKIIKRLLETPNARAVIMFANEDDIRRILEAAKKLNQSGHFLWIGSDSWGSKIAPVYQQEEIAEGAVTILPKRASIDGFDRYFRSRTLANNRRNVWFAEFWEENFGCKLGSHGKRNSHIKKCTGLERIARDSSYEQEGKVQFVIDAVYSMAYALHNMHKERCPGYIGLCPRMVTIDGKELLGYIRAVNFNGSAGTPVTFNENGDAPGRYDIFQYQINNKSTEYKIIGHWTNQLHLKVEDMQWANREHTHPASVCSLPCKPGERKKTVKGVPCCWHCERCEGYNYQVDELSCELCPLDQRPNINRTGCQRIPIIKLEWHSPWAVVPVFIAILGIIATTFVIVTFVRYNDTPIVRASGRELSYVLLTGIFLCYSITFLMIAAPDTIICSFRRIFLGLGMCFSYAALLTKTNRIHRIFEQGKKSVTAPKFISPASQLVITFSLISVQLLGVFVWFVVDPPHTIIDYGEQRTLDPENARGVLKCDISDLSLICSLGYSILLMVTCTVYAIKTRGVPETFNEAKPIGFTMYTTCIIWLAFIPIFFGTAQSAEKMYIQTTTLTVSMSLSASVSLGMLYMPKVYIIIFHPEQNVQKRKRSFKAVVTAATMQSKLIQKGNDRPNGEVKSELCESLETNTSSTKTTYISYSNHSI
Turning to `O=C(NCC(=O)N(Cc1ccco1)C(C(=O)NC1CCCCC1)c1cccnc1)c1ccco1` (centres undefined), the z-score is 0.556.

`COc1ccccc1N1CCN(S(=O)(=O)c2cccc3nsnc23)CC1`: the z-score was -0.393.

With `CCCCS(=O)CC(CS(=O)CCCC)OC(=O)c1ccccc1` (centres undefined), the z-score was found to be 0.895.

`COP(=O)(OC)c1nc(-c2cccc3ccccc23)oc1NCc1ccccc1` displayed a z-score of -0.666.

As for `CC1(C)Cc2c(sc3[nH]c(=S)n(Cc4ccco4)c(=O)c23)CO1`, the z-score was 8.31 (active).

Take `O=C(Nc1nc(=S)ss1)c1c(F)cccc1F`: the z-score is -0.588.

With `Cc1nn2c(CN(C(=O)COc3ccccc3)c3ccccc3)nnc2c2ccccc12`, the z-score is -0.835.

Regarding `CCCCc1ccc(NC(=S)Nc2ccc(Cl)c(S(=O)(=O)N(C)C)c2)cc1`, the z-score was 5.93 (active).

In the case of `Cc1ccc(-c2nnc(SCC(=O)N3CCN(c4ccccc4)CC3)o2)cc1`, the z-score was -1.07.

As for `CCC(C)c1ccc(NC(=S)Nc2ccc(OC)cc2C)cc1` (centres undefined), the z-score is 0.0172.

`O=C(COc1ccccc1)Nc1nnc(-c2ccc3c(c2)CCCC3)o1`: the z-score was 1.27.

For the compound `ClCc1nnc(-c2ccccc2)o1`, the z-score is -0.143.

As for `CCOC(=O)C(NC(=O)NCc1ccc(OC)cc1)(OCC)C(F)(F)F` (centres undefined), the z-score is -0.306.

In turn, `COc1ccc(CCC(C)NCC2CCCCC2)cc1` (centres undefined) gave a z-score of 0.819.

As for `CCOC(=O)COc1ccc(S(=O)(=O)NCc2cccnc2)cc1`, the z-score amounted to 0.014.

As to `Cc1occc1C(=O)Nc1ccccc1NC(=O)c1ccoc1C`, the z-score was 0.13.

On to `Cc1ccc(C(=O)NC(=S)NCC(=O)c2ccccc2)cc1`, for which the z-score was -0.021.

Consider `Cc1occc1-c1nnc(SCc2cc(=O)n3cc(Br)ccc3n2)n1C`, for which the z-score is 0.0968.

`COc1ccc(CN2C(=O)c3ccccc3C(/C=N\OCc3ccc(C)cc3)C2=O)cc1` (centres undefined): the z-score stood at 2.42.

With `Cc1ccc(NC(=O)COC(=O)c2ccc([N+](=O)[O-])s2)c(C)c1`, the z-score came out at 0.229.

For the compound `O=C(NC1CCCC1)C1CCN(c2nccs2)CC1`, the z-score was 0.382.

With `CN(CC(=O)Nc1ccc(F)c(F)c1F)C(=O)/C=C/c1ccc(Cl)cc1`, the z-score was -0.265.

For `COc1ccc(/C=N/NC(=S)Nc2ccccc2)cc1COc1ccccc1F`, the z-score was found to be -0.0868.

Turning to `O=[N+]([O-])c1cc(C(F)(F)F)ccc1N1CCN(S(=O)(=O)c2ccc3ccccc3c2)CC1`, the z-score turned out to be -0.295.

For the compound `CCCCN(C)CCNC(=O)Cn1ncc2c(=O)oc3ccc(C)cc3c21`, the z-score was -0.464.

As to `COc1ccc(/C=C/C(=O)NC(C)C)cc1Br`, the z-score turned out to be -0.339.

`N#CC1(Cc2ccc([N+](=O)[O-])cc2)c2ccccc2C=CN1C(=O)c1ccccc1` (centres undefined) came in with a z-score of 2.08.

Consider `COc1ccccc1S(=O)Cc1ccc(C(=O)NCc2ccccc2Cl)o1` (centres undefined), for which the z-score is -0.228.

On to `Cc1ccc(C(=O)Oc2ccc(Cl)c3cccnc23)cc1[N+](=O)[O-]`, for which the z-score is 0.387.

For `S=C(Nc1ccccc1)Nc1nc2ccccc2n1CCOc1ccc(Cl)cc1`, the z-score is 1.72.

Take `Cc1cccc(NC(=O)C2Cc3ccccc3CN2C(=O)OCc2ccccc2)c1C` (centres undefined): the z-score was -0.188.

Turning to `Cc1cc(=O)[nH]c(N/N=C/c2cccs2)n1`, the z-score was -0.0197.

On to `O=C(Nc1nnc(C(F)(F)F)s1)C1COc2ccccc2O1` (centres undefined), for which the z-score was -0.109.

On to `Cc1c(NC(=O)C(C)OC(=O)c2cccs2)c(=O)n(-c2ccccc2)n1C` (centres undefined), for which the z-score was 0.0558.

Take `COc1cc(Cl)c(C)cc1NC(=O)CSC`: the z-score was 0.0277.

`Cc1[nH]n(-c2ccccc2)c(=O)c1N=Nc1nccs1`: the z-score is 14.8 (active).

The compound `CCn1c(-c2cc(-c3cccc(OC)c3)nc3ccccc23)n[nH]c1=S` yielded a z-score of 1.92.

Take `Cc1ccc(Cc2cnc(NC(=O)c3ccco3)s2)cc1`: the z-score was -0.555.

Regarding `CCCCC(=O)Nc1ccc(C(=O)NNC(=O)c2cccs2)cc1`, the z-score is -0.305.

Take `Cc1ccc(Cn2c(SCC(N)=O)nc3c2c(=O)n(C)c(=O)n3C)cc1`: the z-score was -0.328.

Consider `Cc1csc(N(C(=O)c2ccc(S(=O)(=O)N(C)C)cc2)c2ccccc2)n1`, for which the z-score is 0.4.

As to `O=C(/C=C/c1ccc(Br)cc1)c1ccco1`, the z-score is -0.0794.

Take `CC1=CC(C)(C)Nc2ccc(OC(=O)C(Cc3ccccc3)N3C(=O)C4CCCCC4C3=O)cc21` (centres undefined): the z-score is 2.63.

`Cc1cc(C)n(-c2nc(NCCC(C)C)c3c4c(sc3n2)COC(C)(C)C4)n1` registered a z-score of -0.867.

As to `O=C(CN(Cc1ccccc1)C(=O)CSc1nnc(COc2ccccc2)o1)NC1CCCC1`, the z-score was found to be 0.0593.

With `CCS(=O)(=O)Nc1ccc(-c2nnc(SCC(=O)c3ccc(NC(C)=O)c(OC)c3)o2)cc1`, the z-score is 4.64 (active).

`Cc1ccsc1/C=N/n1c(COc2ccccc2)n[nH]c1=S`: the z-score was 0.533.

Regarding `Oc1cccc(NC(=S)Nc2cccnc2)c1`, the z-score was -0.756.

As to `Cc1ccc(NC(=O)CN(C)C(=O)CCOc2ccccc2C)cc1`, the z-score is 1.66.

In turn, `CCOC(=O)CSc1nc2cc(C(=O)NCc3ccco3)ccc2c(=O)n1C1CCCCC1` gave a z-score of 0.724.

`Cc1c(NC(=O)Cn2cnc3c(=O)n(C)c(=O)n(C)c32)cccc1-c1nc2ccccc2o1`: the z-score was 0.183.

As to `O=C(Cc1ccccc1)NC(=S)Nc1cc(C(F)(F)F)ccc1Cl`, the z-score is 0.00533.

Regarding `C=CCN(CC=C)C(=S)NC(=O)c1ccc(C)c(Br)c1`, the z-score was 15.3 (active).

`CCC(=O)Nc1ccc(NC(=O)c2cccc(OC)c2)nc1`: the z-score is 0.209.

With `O=C(C(=O)N1CCCc2ccccc21)N1CCCc2ccccc21`, the z-score is 0.0396.

`CCOc1ccc(/C=C/C(=O)Nc2ccc(N3CCOCC3)cc2)cc1`: the z-score was -0.494.

With `CCOC(=O)CC1C(=O)NCCN1C(=O)c1cc2c(=O)n3ccccc3nc2s1` (centres undefined), the z-score is -0.533.

Consider `CCn1nc2cc(C(=O)NCCc3cccs3)ccc2c1OC`, for which the z-score stood at -0.218.

For `CCCC(=O)n1nc(-c2ccccc2)nc1N`, the z-score is 9.34 (active).

For the compound `CC1(C)Cc2ccccc2C(/C(=N\Nc2cccc(Cl)c2)C(N)=O)=N1`, the z-score was 3.23 (active).

For `Cc1ccc(C)c(N2CCN(C(=O)c3csc(C)c3C)CC2)c1`, the z-score is 0.0161.

Take `COCCCNCCCOc1ccc(Cl)cc1Br`: the z-score was 3.75 (active).

On to `CCCOc1ccc(C(=O)NNC(=S)NC(C)=O)cc1`, for which the z-score was 0.435.

On to `CC(=O)c1ccc(Oc2ccc(C(C)=O)cc2)cc1`, for which the z-score was -0.0838.

Consider `Cc1ccc(C)c(NC(=S)c2ccc3ccccc3n2)c1`, for which the z-score is 0.103.

As to `Clc1ccc(/C=N/Nc2nc(Cl)nc3ccccc23)cc1`, the z-score is 2.24.

`CCCCN(CCCNC(=O)C1CCN(S(=O)(=O)N2CCOCC2)CC1)Cc1ccccc1` displayed a z-score of 2.95.

As for `CSc1nnc(-c2ccccc2Cl)o1`, the z-score is -0.168.

Regarding `C=CCNC(=S)Nc1ccc2nc(C)c(C)nc2c1`, the z-score is 0.0978.
